# Assay results as given in PubChem BioAssay AID1030 (National Center for Advancing Translational Sciences (NCATS), 2008).
# Where “and” joins values, the source holds several entries; their conditions need not be identical. Equal values may be shown once. The whole screen tested about 220,000 compounds, of which about 16,000 (7.3%) were called active. Not shown: some 25% with an inconclusive outcome. The entries come from a sample that favours actives as a whole. A number with no mark means an inactive call. The call rests on the fitted dose curve; in most records, active means well fitted inhibition curve with a large enough effect (not every such curve was filed as active); inconclusive means small, poorly fitted or top-dose-only effect, or another doubt; inactive means no such curve, though single readings can be large or run the other way.
# Target: Aldehyde dehydrogenase 1A1 (Homo sapiens) (UniProt P00352)
# Sequence (P00352 whole entry, looked up): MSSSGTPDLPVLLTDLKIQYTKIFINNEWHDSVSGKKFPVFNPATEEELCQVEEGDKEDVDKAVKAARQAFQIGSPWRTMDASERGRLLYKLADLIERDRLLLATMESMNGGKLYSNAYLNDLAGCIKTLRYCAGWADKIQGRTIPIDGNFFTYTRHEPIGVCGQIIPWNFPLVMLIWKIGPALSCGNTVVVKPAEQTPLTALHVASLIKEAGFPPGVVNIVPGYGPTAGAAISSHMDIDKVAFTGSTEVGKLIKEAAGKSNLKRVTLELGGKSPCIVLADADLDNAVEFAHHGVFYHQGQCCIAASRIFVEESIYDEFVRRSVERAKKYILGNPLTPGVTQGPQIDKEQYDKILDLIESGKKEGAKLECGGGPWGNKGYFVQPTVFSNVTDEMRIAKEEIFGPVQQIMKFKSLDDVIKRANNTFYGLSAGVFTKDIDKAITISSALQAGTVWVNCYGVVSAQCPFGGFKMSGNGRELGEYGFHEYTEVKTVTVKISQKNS
# Assay: qHTS Assay for Inhibitors of Aldehyde Dehydrogenase 1 (ALDH1A1);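 on activity, negative = inhibition: plate controls were no enzyme wells and a reference inhibitor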
# Details: Purified ALDH1A1, NADH fluorescence, propionaldehyde substrate; series mostly up to 75.3 µM; activity, negative = inhibition: at the top concentration
# Potency means the concentration at half of the fitted maximal effect.
SMILES,"activity, negative = inhibition",Potency
O=C1C[C@@H](O)[C@@H](O)[C@H]2[C@@H]3C(=O)N(Cc4ccc5c(c4)OCO5)C(=O)[C@@H]3CC[C@H]12,-12% [at 13.5 µM] and -15.2% [at 13.5 µM],–
COc1ccccc1Oc1nc(-c2cccnc2)nc2ccccc12,–,20 µM (active)
O=C(Nc1cccnc1)c1ccc2c(c1)OCO2,3.17%,–
CN(C)c1nc(N)nc(CSc2nnnn2-c2cccc3ccccc23)n1,–,7.94 µM (active)
CSc1nc(C)cc(SC(C(C)=O)C(=O)Nc2ccccc2)n1 (centres undefined),–,15.8 µM (active)
C/C=C/C=C/C(=O)OCC(=O)Nc1ccc(Cl)cc1,-2.76%,–
CCOc1c(CNCc2ccc(C(=O)O)cc2)cccc1OC,4.84%,–
O=c1c2ccccc2nc(CSc2nnnn2-c2ccccc2)n1-c1ccccc1,-17.7%,–
CC(=O)Nc1ccc(Nc2c([N+](=O)[O-])cc(S(C)(=O)=O)cc2[N+](=O)[O-])cc1,1.36%,–
COC(=O)C(C)N=Cc1ccccc1 (centres undefined),6.45%,–
CCCCN1C(=S)NC[C@@H]1C(C)CC (some centres undefined),6.56%,–
C/C(=N\Nc1nc(N2CCOCC2)nc(N2CCOCC2)n1)c1ccc([N+](=O)[O-])cc1,-6.49%,–
Cc1cccc(N=Nc2c(C)[nH]n(-c3ccccc3)c2=O)c1,0.918%,–
COc1cccc(NCCC(=O)c2cccc([N+](=O)[O-])c2)c1,–,0.224 µM (active)
Cc1ccc(-n2c(C)cc(C(=O)CSc3nnc4ccccn34)c2C)cc1,8.95%,–
Cn1nnc2cc(C(=O)NCCC3=CCCCC3)ccc21,-7.74%,–
O=C(c1cccc(F)c1)N1CCN(c2ccc([N+](=O)[O-])c(N3CCCCC3)c2)CC1,–,8.91 µM (active)
NNC(=O)c1cnn(-c2ccccc2)c1C(F)(F)F,–,11.2 µM (active)
CC1=C(C/C=C(\C)CCCC(C)CCCC(C)CCCC(C)C)C(=O)c2ccccc2C1=O (centres undefined),-3.01%,–
O=C(O)CCC(=O)N(Cc1cccs1)Cc1cccs1,-4.78%,–
C/C(=N\NC(=O)c1ccccc1C)c1ccc(N2CCOCC2)cc1,5.33%,–
Cc1ccccc1C(=O)NNC(=O)CN1C(=O)c2ccccc2C1=O,4.91%,–
CN(C)C=NC(=O)c1cccn1-c1ncc(C(F)(F)F)cc1Cl,4.08%,–
CCOC(=O)c1ccc(NC(=S)N2CCCC2)cc1,-15.1%,–
O=S(=O)(NN=C1CCCCCCC1)c1ccc(Br)cc1,–,11.2 µM (active)
CC(C(=O)NC1CCCC1)N(c1ccc(Oc2ccccc2)cc1)S(C)(=O)=O (centres undefined),6.52%,–
O=C1CC(N2CCN(c3ccc(F)cc3)CC2)C(=O)N1c1ccccc1 (centres undefined),-3.2%,–

SMILES,"activity, negative = inhibition",Potency
O=C(O)COc1ccc(/C=N/O)cc1Br,-1.14%,–
CCOC(=O)N1CCN(C(=O)c2cn(C)c3ccc(S(=O)(=O)N4CCCC4)cc3c2=O)CC1,-12.2%,–
CCCCNC(=O)C(=O)c1ccccc1NC(C)=O,-5.94%,–
CCOc1ccc(CN(Cc2ccco2)C(c2cccs2)c2nnnn2C(C)(C)C)cc1 (centres undefined),-9.85%,–
CCCCOC(=O)c1[nH]c(C)c(C(=O)OC)c1C,-76%,–
CCCCN(CC)CCNC(=O)c1[nH]c(C)c(C(C)=O)c1C,–,10 µM (active)
CCSc1sc(CC)cc1C=O,16.6%,–
CCCC(C)C(=O)NCc1ccncc1 (centres undefined),-0.695%,–
COc1ccc(CC(=O)NC(C)CCc2ccccc2)cc1 (centres undefined),–,2.51 µM (active)
S=c1[nH]nc(-c2ccc(Cl)cc2)n1CC1CCCO1 (centres undefined),-4.07%,–
Cc1ccc(S(=O)(=O)NC(=O)Nc2nc(-c3ccc(F)c(F)c3)cs2)cc1,4.72%,–
CCOC(=O)N1CCN(C(=O)CSc2nc(C)nc3c2c(=O)n(C)c(=O)n3C)CC1,1.21%,–
O=C(Nc1ccc(N2CCOCC2)nc1)c1c(F)cccc1F,7.81%,–
O=C(CCc1ccccc1)Nc1nn[nH]n1,-3.34%,–
CCn1c(SCC(=O)NCc2ccco2)nnc1-c1ccc(N)cc1,6.6%,–
Cc1cc(Cl)ccc1OCc1nc(-c2ccncc2)no1,6.39%,–
CCOC(=O)c1c(NC(=S)NC(=O)c2ccco2)sc2c1CCCC2,18.1%,–
CNc1ccc([N+](=O)[O-])cc1C(=O)O,13.6%,–
CC(/C=N/NC(=O)c1cc(-c2ccc3ccccc3c2)n[nH]1)=C\c1ccco1,-3.35%,–
COc1cccc(/C=C/C(=O)Nc2ccc3c(c2)OCCO3)c1,-1.38%,–
O=C(COC(=O)CCc1nc2ccccc2c(=O)[nH]1)Nc1ccc(N2CCOCC2)cc1,-2.55%,–
S=c1[nH]ccn1-c1ccc(Cl)cc1,-9.08%,–
COc1cc(CC(=O)N/N=C/c2ccccc2)c([N+](=O)[O-])cc1OC,-4.67%,–
CN(C)C(=O)N1CCNCC1,12.2%,–
O=C(C(=O)N1CCc2ccccc2C1)c1c[nH]c2ccccc12,-2.78%,–
O=C(CNS(=O)(=O)c1ccc(Br)s1)N1CCN(C(=O)c2ccco2)CC1,–,39.8 µM (active)
O=C(CSc1nnc(-c2ccco2)n1-c1ccccc1)NCCc1ccccc1,1.44%,–
